# Most compounds without a hit are left out; they make up all but 21% or so of the library.
# Shiga toxin inh: blocks Shiga toxin action in Vero cells; hit rate 9.2% among 290,000; inhibition, % at 38.7 µM; Vero cells, Shiga toxin protein synthesis inhibition reporter; AID 2315; in the data active means inhibition mostly above about 28%, no sharp cut-off; inactive means mostly below about 43%; further: 0% is about no effect
# Pf growth 96h: P. falciparum growth inhibition at 96 hour, primary screen for plastid delayed-death inhibitors; P. falciparum luciferase reporter growth, 96 h; Potency, µM (top dose mostly 28.7 µM), inactives show at the highest dose activity change, negative = inhibition, usual class: inhibitors; hit rate 6.9% among 320,000; AID 504834; further: potency means the concentration at half of the fitted maximal effect; on the % scale 0 is the no-effect control and ±100 the full control effect
#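 Two parasite generations (96 h, 37 C, 5% CO2) of compound exposure in infected erythrocytes (0.05% parasitemia, 2% hematocrit). Luciferase-reporter P. falciparum; decreased luminescence indicates inhibited growth, aimed at apicoplast-acting delayed death.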
# Pf growth 48h: inhibits P. falciparum growth in the first generation, 48 h. P. falciparum luciferase growth in erythrocytes, 48 h. hit rate 5.9% among 310,000. AID 504832. Potency, µM (top dose mostly 28.7 µM), without a hit: at the top dose activity change, negative = inhibition, usual class: inhibitors; further: potency means the concentration at half of the fitted maximal effect; on the % scale 0 is the no-effect control and ±100 the full control effect
#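 Firefly luciferase activity from engineered P. falciparum reports growth; inhibitors lower the luminescent signal. Cultures contained 2% hematocrit erythrocytes at 0.1% final parasitemia.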
# CHX counter: counter-screen hit for Shiga toxin inhibitors, cycloheximide | cell reporter, cycloheximide protein synthesis inhibition counterscreen | max response, % | hit rate 12% among 300,000 | AID 2314; in the data active means max response mostly above about 13%, no sharp cut-off; inactive means mostly below about 14%; further: read at 38.3 µM for the half of the compounds with a filed dose; 0% is about no effect
# Numbers without * were called inactive; ? = inconclusive; · = no result shown; + = active, no number; [ ] = dose if it differs, or a comment. Unless noted, the call rests on the fitted dose curve; in most records, active means well fitted inhibition curve with a large enough effect; inconclusive means small, poorly fitted or top-dose-only effect, or another doubt; inactive means no such curve, though single readings can be large or run the other way.
SMILES,Shiga toxin inh,Pf growth 96h,Pf growth 48h,CHX counter
CC(C)n1cnc2c(N(C)c3cccc(Cl)c3)nc(N(CCO)CCO)nc21,-3,9.3µM*,13µM*,-5
CCOC(=O)C1CCCN(C(=O)c2ccc3oc(CCc4ccccc4)nc3c2)C1 (configuration not stated),38,?,8%,39*
COc1ccc(CN(C)CC(O)COC(c2ccc(OC)cc2)c2ccc(OC)cc2)cc1 (configuration not stated),-9,?,13µM*,-4
COc1ccc(CCC(=O)NC2=NCCS2)cc1OC,-1,-36%,3%,1
CCC(C)N(C(=O)Cn1c(=O)cnc2ccccc21)C1CCS(=O)(=O)C1 (configuration not stated),·,0%,30%,·
CCOC(=O)c1ccc(-c2ccc(/C=N/NC(=O)CN(c3ccccc3Br)S(C)(=O)=O)o2)cc1,56*,26%,-63%,36*
CC1CCc2c(sc(NC(=O)C3c4ccccc4Oc4ccccc43)c2C(N)=O)C1 (configuration not stated),-7,6.6µM*,?,-2
NS(=O)(=O)c1ccc2nc(NC(=O)Nc3ccccc3F)sc2c1,105*,368%,192%,50*
CC(=O)n1cc([C@@H]2C=C(C(=O)NCc3ccccc3)O[C@H](OCc3ccc(CO)cc3)C2)c2ccccc21,7,5.2µM*,12µM*,4
N#CCCNS(=O)(=O)c1ccc(C(=O)OCCCOC(=O)c2ccc(S(=O)(=O)NCCC#N)cc2)cc1,-20,13%,23%,-8
COc1ccc(NC(=O)CSc2nc(NS(=O)(=O)c3ccccc3)cc(=O)[nH]2)cc1,-7,11%,?,-2
O=C(Nc1nnc(-c2ccco2)o1)c1ccc(Cl)s1,19,?,3%,2
CCc1ccc(N=C2NC(=O)CS2)cc1,·,9.3µM*,?,-3
O=C(c1cc(-c2ccc(Cl)cc2)on1)N1CCCCCC1,109*,270%,174%,27*
O=C(CCSc1nc(-c2ccco2)cc(C(F)(F)F)n1)NCCc1ccccc1,54,3%,?,33*
O=S(=O)(c1ccccc1)c1nnn2c1nc(NC1CCN(Cc3ccccc3)CC1)c1cc(Cl)ccc12,-5,1%,0.66µM*,7
Nc1n[nH]c(C2CC2)c1N=Nc1ccc(Cl)c(Cl)c1,51*,30%,42%,22
COc1cccc(CNC(=O)c2ccc(S(=O)(=O)N3CCOCC3)cc2)c1,·,-16%,?,·
Cc1cc(Nc2cccc(F)c2)nc(N2CCOCC2)n1,18,39%,0%,14
O=C(CSc1nc2cc(Cl)ccc2s1)c1cc2ccccc2o1,-7,·,19%,-1
C/C=C/c1ccc(OCC(=O)OCc2csc(CC(=O)Nc3ccccc3C)n2)c(OC)c1,-7,-5%,-13%,2
O=C(CCn1c(=O)c2ccccc2n(Cc2ccccc2)c1=O)NC1CCN(Cc2ccccc2)CC1,0,8.3µM*,?,-3
Cc1cccc(C)c1NC(=O)COC(=O)c1ccc2c(c1)OCO2,4,16%,2%,-2
Cc1ccc(-c2nc(CC(=O)Nc3cccc(S(=O)(=O)NC4=NCCC4)c3)cs2)cc1,·,-15%,-10%,·
Cc1cc(C)cc(CC2CC(=O)N(c3nc(C)cc(C)n3)C2=O)c1 (configuration not stated),51*,-1%,21%,27*
SMILES,Shiga toxin inh,Pf growth 96h,Pf growth 48h,CHX counter
O=C(c1cc2ccccc2o1)N1CCN(c2cccc(Cl)c2)CC1,-5,41%,-17%,-5
CC(/C=N/NC(=O)c1ccco1)=C\c1ccccc1,89*,42%,54%,24*
Cc1ccc(C)c(S(=O)(=O)N2CCCC2CNC(=O)C(=O)NCc2ccccn2)c1 (configuration not stated),·,-3%,1%,·
COC(=O)c1ccc(CNC(=O)C2CCC(=O)N(C3CCCCCC3)C2)cc1 (configuration not stated),3,12%,7%,-3
COC(=O)c1oc2ccccc2c1N,18,60%,·,11
COc1ccc2oc(C(=O)Nc3nnc(C)s3)c(C)c2c1,·,248%,198%,·
O=C(Nc1ccncc1)c1c(F)c(F)c(F)c(F)c1F,3,-26%,10µM*,-3
Cc1ccc2[nH]c3c(c2c1)CCN1C(=O)OC(C)(C)C31C (configuration not stated),-21,?,-17%,-8
CCCCCC(=O)Nc1nc(C)c(-c2csc(Nc3ccccc3OCC)n2)s1,-2,?,?,-2
CC(C)[C@@H](C(=O)N1CCN(Cc2ccc3c(c2)OCO3)CC1)n1nnc2ccccc2c1=O,-1,13µM*,?,0
CC(C)(C)OC(=O)NC1CC2CCCC(C1)N2Cc1ccccc1 (configuration not stated),5,?,?,1
CC(C)c1cc(NCCOCCO)n2c(nc3ccccc32)c1C#N,-10,-6%,?,6
CN(C)NC(=O)C12CCC(C)(C(=O)O1)C2(C)C (configuration not stated),-15,?,5%,2
Cc1ccccc1OCC(=O)Nc1nnc(-c2ccncc2)s1,-12,15µM*,4%,-1
CCCCCCSc1ccc([C@H]2N[C@@](CC(C)C)(C(=O)OC)[C@H]3C(=O)N(C)C(=O)[C@@H]23)cc1OC,·,4.7µM*,6.6µM*,·
O=C(c1ccc(CS(=O)(=O)c2ccccc2)o1)N1CCOCC1,16,12µM*,·,6
COc1ccc(OC(=O)c2c(C)nn(-c3ccccc3)c2C)cc1,70*,23%,42%,52*
Cc1cc(=O)n2nc(N3CCCC3C(=O)NCCCN3CCCCC3)sc2n1 (configuration not stated),-10,6%,-5%,-4
O=C(NCCCN1CCCC1=O)c1ccc([N+](=O)[O-])s1,·,?,10µM*,·
CCCCCCC(=O)Nc1nc(C)c(-c2csc(Nc3ccccc3OC)n2)s1,4,3.7µM*,?,1
COc1ccc(/C(N)=N/OC(=O)Cc2ccccc2OC)cc1,36*,-29%,8%,39*
Cc1c(C(=O)OC(C)C)[nH]c2c1C(=O)CCC2,19,·,25%,12
COC(=O)c1ccc2c(c1)c(C#Cc1ccccc1)c(-c1ccccc1)n2C,+,·,·,60*
O=C(NCCN1CCOCC1)c1noc2c1CCc1ccccc1-2,71*,·,159%,49*
CCOC(=O)NC(=O)CSc1nc(-c2ccc(C)c(C)c2)cn1-c1ccccc1,131*,-68%,-67%,63*
CCOC(=O)N1CCN(C(=O)C2CCCN(S(=O)(=O)c3c(C)cc(C)cc3C)C2)CC1 (configuration not stated),-8,10µM*,?,-4
